This is an account of results in PubChem BioAssay (EPA / NIEHS).

In general, AC50 refers to the midpoint of the concentration-response curve, whichever way the signal moves.

Results filed as inconclusive are left out. The source made the active and inactive calls. How the source made its calls: active means hit-call score of the fitted dose curve at least 0.9, where 1 is the maximum; inconclusive means response in the unintended direction; inactive means score below 0.9.

The nature of this assay: Tanguay_ZF_120hpf_BRAI_legacy: (Legacy) Oregon State University Tanguay Lab 120 Hour Post-fertilization zebrafish Assay for Brain Malformation (AID 2283641). As for the experimental part: Tanguay_ZF_120hpf_legacy is a whole embryo, multiplexed endpoint assay using zebrafish larvae exposed for 120 hours post fertilization on a 96-well plate.Tanguay_ZF_120hpf_BRAI_legacy is one of one assay component(s) measured or calculated from the Tanguay_ZF_120hpf_legacy assay. It is designed to make measurements of zebrafish development as detected with brightfield microscopy of developing zebrafish embryos.Data from the assay component Tanguay_ZF_120hpf_BRAI_legacy was analyzed into 1 assay endpoints. This assay endpoint, Tanguay_ZF_120hpf_BRAI_legacy, was analyzed in the positive analysis fitting direction relative to DMSO as the negative control and baseline of activity. Using a type of morphology reporter, gain-of-signal activity can be used to understand changes in developmentals as they relate to the whole embryo. To generalize the intended target to other relatable targets, this assay endpoint is annotated to the zebrafish development intended target family, where the subfamily is brain morphogenesis.
Zebrafish husbandry: Tropical 5D wild-type adult zebrafish were housed in at an approximate density of 1000 per 100 gallon tank at the Sinnhuber Aquatic Research Laboratory, Oregon State University, Corvallis, OR. Each tank was kept at standard laboratory conditions of 28C on a 14-h light/10-h dark photoperiod in fish water consisting of reverse osmosis water supplemented with a commercially available salt (Instant Ocean). Spawning funnels were placed into the tanks the night prior, and embryos were collected and staged. […] Ten microliters of each row of dilution plate 2 was added to 2 exposure plates. The final DMSO concentration used was 0.64% (vol/vol). Thirty-two embryos were also exposed to 5uM trimethyltin chloride (positive control). Plates were sealed to prevent evaporation and foil covered to reduce light exposure and kept in a 28C incubator. Embryos were statically exposed until 120 hpf. At 24 hpf, embryos were assessed for photomotor response using a custom photomotor response analysis tool (PRAT) and for developmental toxicity endpoints (MO24: mortality at 24 hpf, DP: developmental progression, SM: spontaneous movement, and NC: notochord distortion). At 120 hpf, locomotor activity was measured using Viewpoint Zebralab and assessed for 18 endpoints. Zebrafish acquisition and analysis program (ZAAP), a custom program designed to inventory, acquire, and manage zebrafish data, was used to collect developmental endpoints as either present or absent (i.e., binary responses were recorded). If mortality occurred for an embryo (at either 24 or 120 hpf), the non-mortality endpoints were not measured.
In the case of `CCCCC(CC)COC(=O)c1ccc(C(=O)OCC(CC)CCCC)c(C(=O)OCC(CC)CCCC)c1` (stereo not given), the call was inactive. The same measure, in the same setting: for `CCC(C)c1ccc(O)cc1` (stereo not given) the value was “inactive”; for `[As]#[In]`, “inactive”. Still for that read-out and setting: for `CS(=O)(=O)NC(=O)c1cc(Oc2ccc(C(F)(F)F)cc2Cl)ccc1[N+](=O)[O-]` the value was “inactive”; for `CCOC(=O)[C@]1(c2ccccc2)Oc2ccccc2[C@@H]1N`, “inactive”.

With `O=Cc1ccco1`, the call was inactive. For the compound `C1=Cc2cccc3cccc1c23`, the compound was classed as inactive.

Consider `Nc1ccc([N+](=O)[O-])cc1`, for which the outcome was inactive.

Regarding `O=C(N[C@H](c1ccccc1)[C@@H]1CN2CCC1CC2)c1c(Cl)ccc(C(F)(F)F)c1Cl`, the call was inactive.

With `OCCCBr`, the call was inactive. Regarding `Oc1ccc2ccc3cccc4ccc1c2c34`, the AC50 was 46.1 µM (active). As for `c1ccc2c(c1)-c1cccc3cccc-2c13`, the result was inactive. Still for that read-out and setting: for `Cc1ccc(N=C=O)cc1N=C=O` the value was “inactive”; for `N#CC(Br)Br`, “inactive”. For the compound `CN(C)c1ccc(C(=O)c2ccc(N(C)C)cc2)cc1`, the AC50 is 48.7 µM (active). Same read-out and setting: for `[Cl-].[Cl-].[Hg+2]` the value was 1.22 µM (active). For the compound `O=[N+]([O-])C(Br)(CO)CO`, the compound was classed as inactive.

As for `CC(C)(C)C(O)(CCc1ccc(Cl)cc1)Cn1cncn1` (stereo not given), the outcome was inactive.

For the compound `CCCCCCCCn1sccc1=O`, the outcome was inactive.

For the compound `CCCCCCCCCCCCCN1CC(C)OC(C)C1` (stereo not given), the result was inactive.

Take `Clc1ccccc1Cl`: the call was inactive. `CCC[CH2][Sn]([Cl])([CH2]CCC)[CH2]CCC`: the result was inactive. The same measure, in the same setting: for `ClC1=C(Cl)[C@]2(Cl)[C@H]3[C@H]([C@@H]4C=C[C@H]3C4)[C@@]1(Cl)C2(Cl)Cl` the value was “inactive”.

For the compound `C[N+](C)(C)CC1CO1` (stereo not given), the result was inactive. Take `ClCCOCCCl`: the outcome was inactive. `Cc1ccc(N)c(N)c1`: the compound was classed as inactive. Same read-out and setting: for `O=C(Oc1ccc(Br)cc1)N1CCN2CCC1CC2` the value was “inactive”.

Turning to `Cc1ccc(N)cc1`, the compound was classed as inactive. In the case of `CO[C@@H]1[C@H](OC(=O)NC(=O)CCl)CC[C@]2(CO2)[C@H]1[C@@]1(C)O[C@@H]1CC=C(C)C`, the compound was called inactive. The same measure, in the same setting: for `CC(C)COC(=O)c1ccccc1C(=O)OCC(C)C` the value was “inactive”; for `CCCSC(=O)N(CCC)CCC`, “inactive”; for `CCOc1cccc(C2(N3CCN(c4ccccc4)CC3)CCC(C)CC2)c1` (stereo not given), “inactive”. On the same count and under the same terms, for `COC(=O)c1ccccc1N` the value was “inactive”; for `COc1cc(C=O)cc2c1[C@H](COC(N)=O)[C@]1(OC(C)=O)ON2C[C@H]2[C@@H]1N2C(C)=O`, “inactive”; for `Cc1cc(N=Nc2ccccc2C)ccc1N`, “inactive”. Same read-out and setting: for `CC(C)(C)OOC(C)(C)CCC(C)(C)OOC(C)(C)C` the value was “inactive”; for `CC(C)(C)OOC(=O)c1ccccc1`, “inactive”. For the compound `Cc1ccc([N+](=O)[O-])cc1`, the outcome was inactive. On the same count and under the same terms, for `CN(C)C(=O)Nc1ccc(Cl)cc1` the value was “inactive”; for `c1ccc(NNc2ccccc2)cc1`, “inactive”.
